Test results taken from the OligoGym collection.

Molecular target: CXCL1
Test: pooled miR-30 sensor sort-seq; sequence = guide strand
Conditions: shRNA
Also: reference of the scale not given here.

Row | Sequence | sensor-assay potency score (higher = more potent)
1 | TGAGGCAAGCTTTCCGCCCATT | -1.55
2 | TTAACTATGGGGGATGCAGGAT | -1.04
3 | TAACTATGGGGGATGCAGGATT | -1.31
4 | ATGATTTTCTTAACTATGGGGG | -0.365
5 | TTGAGGCAAGCTTTCCGCCCAT | -0.645
6 | TGATTTTCTTAACTATGGGGGA | -0.639

Molecular target: CXCL3
Test: as above
Conditions: shRNA

Row | Sequence | sensor-assay potency score (higher = more potent)
7 | TAAATAAGTAGAACCCTCGTAA | -0.0177
8 | TAGTCAAACACATTAAGTCCTT | -0.625
9 | TTGTTCAGTATCTTTTCGATGA | -0.149
10 | TTTGATGAAACACACTCACATC | -1.05
11 | TGAGACAAGCTTTCTTCCCATT | -1.23
12 | TGCAGTGTCTGCAAGCACTGGC | 0.137
13 | TTCGATGATTTTCTGAACCATG | -0.954
14 | TTGAGACAAGCTTTCTTCCCAT | 0.654
15 | TACATAAATAAGTAGAACCCTC | -0.724
16 | ATGATTTTCTGAACCATGGGGG | -0.165
17 | TAAATAATCAGGACTGAGCTAT | -0.218
18 | TTTCTTCCCATTCTTGAGTGTG | -0.403

Molecular target: CXorf40A
Test: as above
Conditions: shRNA

Row | Sequence | sensor-assay potency score (higher = more potent)
19 | TACAGCTTGATTTTCTAGTTCC | 0.219
20 | TTCAGGTTGGTCAGTACAGCTT | -0.578
21 | TCCACCAGCAGCTCCCGCCAGG | -1.9
22 | TCAGTACAGCTTGATTTTCTAG | -0.864
23 | TTGGTCAGTACAGCTTGATTTT | -1.4
24 | TCAGGTTGGTCAGTACAGCTTG | 0.439

Molecular target: CXorf41
Test: as above
Conditions: shRNA

Row | Sequence | sensor-assay potency score (higher = more potent)
25 | TTCTTCAGGATTAAGTAGCTTA | 0.137
26 | TAACATCCCACATATCATCATA | -1.24
27 | TTAGCCACTAGTTCACTGCAAC | -0.799
28 | TAACTGAAGAAACACTCTCAAA | -1.54
29 | TATCATCATATTCTGCTCCTTC | 0.467
30 | TTTATTACCTGTATATTCCAGA | 0.269
31 | TTCAATTATGTAATTGACCATG | -1.17
32 | TTGAGCTCTTCTATTTGGGGTG | 0.00833
33 | TAACTCTCTTTTCATAGTCATA | -1.66
34 | TAGTTCACTGCAACAACCTGTT | -0.276
35 | TATATCTTCAGTTCCCACCTGC | 0.748
36 | TTATCAACAGCTTCTTCTGAGG | -1.2

Molecular target: CXorf56
Test: as above
Conditions: shRNA

Row | Sequence | sensor-assay potency score (higher = more potent)
37 | TATGAGTCAGCAACTTCCCTAG | 0.0765
38 | TTCATTTTCGCTTTCTTGGCTT | 0.484
39 | TTTCTGAGTATATATGTTCGTT | -0.396
40 | TTGGTCATCATCACCTTCTTAG | -0.419
